The values that follow come from PubChem BioAssay.

Active and inactive are the calls of the source.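 The calls were made as follows, unless noted: active = viability loss from added drug above about 55%, and viability with drug at most 40%, in both replicates (limit read from the data, passing the limit was not always enough); inconclusive = both conditions met in only one replicate; inactive = neither replicate meets both conditions.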

For orientation: viability means a read-out of living cells in per cent, often relative to untreated cells. One may read the inhibition as the drop in the measured response relative to a control, in per cent.

Assay [1] in a line: Her2 expression decrease, cell viability multiplex – SKBR3 breast tumor cells, AlphaScreen, ATP viability, primary screen (AID 461;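 active = Her2 level under about 52% in both replicate screens, with viability over 70% of control, limit read from the data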;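 as to Her2 level: lower value means less Her2 protein in the cells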;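 as to viability: percent of carrier control wells set as 100% viability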). The note with it: SKBR3 Her2 protein level, 18-24 h, measured here: SKBR3 viability, ATP luminescence, at 10 µM.
The target of assay [2] is Receptor tyrosine-protein kinase erbB-2 (Homo sapiens) (UniProt P04626). The description is as above. The note with it: 18-24 h, at 10 µM, stronger effect = lower value.
Receptor tyrosine-protein kinase erbB-2 (Homo sapiens), sequence (P04626 whole entry, looked up): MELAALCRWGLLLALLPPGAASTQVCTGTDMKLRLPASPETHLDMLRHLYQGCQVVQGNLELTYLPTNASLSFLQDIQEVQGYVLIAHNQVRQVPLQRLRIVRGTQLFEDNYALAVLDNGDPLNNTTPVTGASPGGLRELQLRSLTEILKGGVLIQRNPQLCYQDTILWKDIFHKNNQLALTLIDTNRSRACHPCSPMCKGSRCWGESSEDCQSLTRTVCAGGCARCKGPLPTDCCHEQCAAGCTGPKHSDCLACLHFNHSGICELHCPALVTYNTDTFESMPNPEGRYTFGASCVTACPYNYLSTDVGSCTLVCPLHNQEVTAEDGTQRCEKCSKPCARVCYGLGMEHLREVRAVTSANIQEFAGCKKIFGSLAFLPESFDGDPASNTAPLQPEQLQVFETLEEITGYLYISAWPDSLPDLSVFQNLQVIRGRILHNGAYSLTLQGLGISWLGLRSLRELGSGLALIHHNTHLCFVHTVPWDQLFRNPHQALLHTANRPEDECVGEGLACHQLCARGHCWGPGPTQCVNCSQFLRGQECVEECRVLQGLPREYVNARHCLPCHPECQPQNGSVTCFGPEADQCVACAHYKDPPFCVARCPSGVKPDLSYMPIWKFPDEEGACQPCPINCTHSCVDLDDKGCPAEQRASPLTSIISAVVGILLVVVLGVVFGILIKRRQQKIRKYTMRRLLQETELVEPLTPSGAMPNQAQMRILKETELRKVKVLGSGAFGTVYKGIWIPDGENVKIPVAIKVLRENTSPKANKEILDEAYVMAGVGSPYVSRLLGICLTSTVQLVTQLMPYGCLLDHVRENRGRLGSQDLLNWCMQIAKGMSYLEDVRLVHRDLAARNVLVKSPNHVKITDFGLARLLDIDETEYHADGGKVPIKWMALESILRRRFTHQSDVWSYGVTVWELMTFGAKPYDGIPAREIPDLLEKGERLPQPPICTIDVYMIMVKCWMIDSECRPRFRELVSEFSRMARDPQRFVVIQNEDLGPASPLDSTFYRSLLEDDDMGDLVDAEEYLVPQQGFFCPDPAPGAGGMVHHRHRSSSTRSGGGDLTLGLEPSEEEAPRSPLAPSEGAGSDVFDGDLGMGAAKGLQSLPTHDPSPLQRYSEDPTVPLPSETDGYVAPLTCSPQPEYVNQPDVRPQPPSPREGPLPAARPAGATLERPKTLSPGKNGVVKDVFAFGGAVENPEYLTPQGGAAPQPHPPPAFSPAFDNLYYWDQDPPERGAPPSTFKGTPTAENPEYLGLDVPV
Assay [3] in a line: reduced viability of SK-BR-3 breast cancer cells – cell-based, 24 h, human, pilot screen (AID 572;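 active = viability at or below 10% of carrier control in both of two separate runs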;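 also: compound exposure lasted between 18 and 24 h rather than exactly 24 h; 100% = carrier-treated control wells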). The following applies: SK-BR-3 viability, CellTiter-Glo luminescence, at 10 µM, stronger effect = lower value. On the technique in general: In ATP-based viability assays light output follows the ATP content of the culture.
A short description of assay [4]: HUVEC growth inhibition – cell-based, human, primary screen (AID 575;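 active = viability at or below 30% in both replicate assays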;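 also: 100% = median of untreated cell wells with 0.1% DMSO on each plate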). The following applies: HUVEC proliferation, CellTiter-Glo luminescence, 72 h; at 10 µM; stronger effect = lower value.
The nature of assay [5]: H69AR cell proliferation blockers – human, duplicate replicates, primary screen (AID 580;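 active = viability at or under a set limit in both replicates, limit being median viability minus 3 SD, cut at about 48% in these data, passing the limit was not always enough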;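 also: 100% = mean luminescence of untreated wells and 0% = no signal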). The following applies: H69AR lung tumor cells viability, ATP luminescence, 72 h; at 10 µM; stronger effect = lower value.
Assay [6] can be described thus: MRP1 drug-resistance reversers in H69AR cells – cell-based, doxorubicin co-treatment, pilot screen (AID 601). The following applies: CellTiter-Glo, 72 h, at 10 µM; for differential viability (reversal): stronger effect = higher value.
Assay [7] is described as follows: yeast transport mutant growth inhibition pilot in 384-well plates, post-Golgi transport modulator project (AID 636; in the data active = inhibition above about 31%). The note with it: absorbance 615 nm, about 18 h, stronger effect = higher value.
Assay [8] is described as follows: growth suppression of yeast trafficking mutant, preliminary HTS, modulators of trafficking downstream of Golgi apparatus project, 1536-format plate, OD 615 nm (AID 637; in the data active = inhibition above about 30%). The note with it: yeast transport mutant growth, absorbance 615 nm, 18 h; stronger effect = higher value.
Setting [9] is: H69AR cells + 2 uM doxorubicin, measured here: viability with 2 uM doxorubicin, stronger effect = lower value.
[10] abbreviates: H69AR cells, compound alone cytotoxicity.

`O=C(NCc1cccnc1)c1ccc(Cl)c(Cl)c1`: the viability in assay [1] was 89%; in assay [3] it was 89% (inactive); in assay [4] it was 95.2% (inactive); in assay [5] it was 96.8% (inactive); in assay [6] (setting [9]), 87.7%; in assay [6] (setting [10]) it was 96.8%. The Her2 level in assay [2] was 75% (inactive). Further, the differential viability (reversal) in assay [6] (H69AR cells + 2 uM doxorubicin) was 9.16% (inactive). Further, the figures for the inhibition in assay [7] and in assay [8] were -1.33% (inactive) and 3.61% (inactive), respectively.

Take `COC(=O)[C@H](CCSC)NC(=O)Nc1cc(C)ccc1C`: the viability is 124% in assay [1]; 124% (inactive) in assay [3]; 84.1% (inactive) in assay [4]; 82.2% (inactive) in assay [5]; 90% in assay [6] (setting [9]); 82.2% in assay [6] (setting [10]). Further, the Her2 level in assay [2] was 89% (inactive). Also, in assay [6] (H69AR cells + 2 uM doxorubicin), the differential viability (reversal) was -7.82% (inactive). Besides, the inhibition in assay [7] is -6.22% (inactive); in assay [8], 5.71% (inactive).

For the compound `Cc1nnc(SCC(=O)NC(C)(C)C)n1CCc1ccccc1`, the viability in assay [1] is 93.5%; in assay [3], 93.5% (inactive); in assay [4], 105% (inactive); in assay [5] it was 95.6% (inactive); in assay [6] (setting [9]), 91.4%; in assay [6] (setting [10]) it was 95.6%. Further, in assay [2], the Her2 level was 92.5% (inactive). In addition, the differential viability (reversal) in assay [6] (H69AR cells + 2 uM doxorubicin) is 4.22% (inactive). Besides, the inhibition in assay [7] was -6.53% (inactive); in assay [8], 5.65% (inactive).

In the case of `CC(C)COc1ccc(-c2nnn(CC(=O)N3CCCC3)n2)cc1`, the viability was 86% in assay [1]; 86% (inactive) in assay [3]; 108% (inactive) in assay [4]; 104% (inactive) in assay [5]; 88.9% in assay [6] (setting [9]); 104% in assay [6] (setting [10]). Moreover, the Her2 level in assay [2] is 85% (inactive). For the same compound, the differential viability (reversal) in assay [6] (H69AR cells + 2 uM doxorubicin) was 14.9% (inactive). For the same compound, the figures for the inhibition in assay [7] and in assay [8] were -8.67% (inactive) and 16.9% (inactive), respectively.

Regarding `O=c1[nH]c2ccc(S(=O)(=O)N3CCN(C4CCCCC4)CC3)cc2[nH]c1=O`, the viability in assay [1] was 90.5%; in assay [3], 90.5% (inactive); in assay [4], 91.8% (inactive); in assay [5], 103% (inactive); in assay [6] (setting [9]), 93.7%; in assay [6] (setting [10]), 103%. For the same compound, the Her2 level in assay [2] is 104% (inactive). Also, the differential viability (reversal) in assay [6] (H69AR cells + 2 uM doxorubicin) was 9.67% (inactive). In addition, the inhibition was 0.92% (inactive) in assay [7] and -12.6% (inactive) in assay [8].

In the case of `CCCC(=O)Nc1ccccc1NC(=O)CN(C)S(=O)(=O)c1ccc(C)cc1`, the viability is 97% in assay [1]; 97% (inactive) in assay [3]; 103% (inactive) in assay [4]; 98.9% (inactive) in assay [5]; 89.6% in assay [6] (setting [9]); 98.9% in assay [6] (setting [10]). The Her2 level in assay [2] was 114% (inactive). Besides, in assay [6] (H69AR cells + 2 uM doxorubicin), the differential viability (reversal) was 9.23% (inactive). Also, the inhibition in assay [7] was -4.8% (inactive); in assay [8], -4.84% (inactive).

Consider `Cc1ccc(S(=O)(=O)N(C)c2ccc(OCC(=O)OCc3c(C)noc3C)cc2)cc1`, for which the viability in assay [1] was 92.5%; in assay [3], 92.5% (inactive); in assay [4] it was 95.4% (inactive); in assay [5], 105% (inactive); in assay [6] (setting [9]), 98.6%; in assay [6] (setting [10]), 105%. Moreover, the Her2 level in assay [2] was 97% (inactive). In addition, the differential viability (reversal) in assay [6] (H69AR cells + 2 uM doxorubicin) is 6.56% (inactive). For the same compound, the inhibition was -1.71% (inactive) in assay [7] and -10.3% (inactive) in assay [8].

For `Cc1ccc2c(c1)CCCN2C(=O)C1CCCO1` (stereo not given), the viability was 101% in assay [1]; 101% (inactive) in assay [3]; 99.3% (inactive) in assay [4]; 108% (inactive) in assay [5]; 93.3% in assay [6] (setting [9]); 108% in assay [6] (setting [10]). Further, in assay [2], the Her2 level is 100% (inactive). The differential viability (reversal) in assay [6] (H69AR cells + 2 uM doxorubicin) is 14.6% (inactive). Further, the values for the inhibition in assay [7] and in assay [8] were -1.97% (inactive) and -6.83% (inactive), respectively.

As for `Cc1sc2nc(SCC(=O)Nc3c(C)n(C)n(-c4ccccc4)c3=O)n(C)c(=O)c2c1C`, the viability was 102% in assay [1]; 102% (inactive) in assay [3]; 95.4% (inactive) in assay [4]; 97.3% (inactive) in assay [5]; 96.2% in assay [6] (setting [9]); 97.3% in assay [6] (setting [10]). Moreover, the Her2 level in assay [2] is 95.5% (inactive). For the same compound, in assay [6] (H69AR cells + 2 uM doxorubicin), the differential viability (reversal) is 1.12% (inactive). Moreover, the inhibition in assay [7] was 0% (inactive); in assay [8] it was 1.15% (inactive).

For the compound `Cc1nc2oc3c(NCc4ccccn4)ncnc3c2c2c1COC(C)(C)C2`, the viability was 90% in assay [1]; 90% (inactive) in assay [3]; 85.9% (inactive) in assay [4]; 99.2% (inactive) in assay [5]; 92.2% in assay [6] (setting [9]); 99.2% in assay [6] (setting [10]). For the same compound, the Her2 level in assay [2] was 89% (inactive). In addition, the differential viability (reversal) in assay [6] (H69AR cells + 2 uM doxorubicin) was 7.06% (inactive). Further, the inhibition in assay [7] is -4.4% (inactive); in assay [8], -1.59% (inactive).

Regarding `O=C(O)CSc1ccc2ccccc2n1`, the viability was 95.5% in assay [1]; 95.5% (inactive) in assay [3]; 106% (inactive) in assay [4]; 90% (inactive) in assay [5]; 80.7% in assay [6] (setting [9]); 90% in assay [6] (setting [10]). The Her2 level in assay [2] was 81% (inactive). Moreover, the differential viability (reversal) in assay [6] (H69AR cells + 2 uM doxorubicin) is 9.33% (inactive). Further, the inhibition is -7.47% (inactive) in assay [7] and 5.48% (inactive) in assay [8].

For the compound `Nc1nonc1-n1nnc(C(=O)c2ccccc2)c1-c1ccccc1`, the viability in assay [1] was 96.5%; in assay [3], 96.5% (inactive); in assay [4] it was 63.6% (inactive); in assay [5] it was 99.4% (inactive); in assay [6] (setting [9]) it was 91.4%; in assay [6] (setting [10]) it was 99.4%. In assay [2], the Her2 level was 100% (inactive). For the same compound, in assay [6] (H69AR cells + 2 uM doxorubicin), the differential viability (reversal) is 7.96% (inactive). The values for the inhibition in assay [7] and in assay [8] were -6.58% (inactive) and 6.03% (inactive), respectively.

Regarding `COc1ccc(CCNC(=O)CSc2nnc(CNc3ccc(Cl)cc3)o2)cc1OC`, the viability was 112% in assay [1]; 112% (inactive) in assay [3]; 60.5% (inactive) in assay [4]; 84.3% (inactive) in assay [5]; 90.9% in assay [6] (setting [9]); 84.3% in assay [6] (setting [10]). In addition, the Her2 level in assay [2] is 89% (inactive). Further, the differential viability (reversal) in assay [6] (H69AR cells + 2 uM doxorubicin) was -6.59% (inactive). For the same compound, the inhibition in assay [7] was -0.65% (inactive); in assay [8] it was -4.29% (inactive).

On to `CCn1ncc(C2=NOC(C(=O)N3CCC(C(N)=O)CC3)C2)c1C` (stereo not given), for which the viability is 104% in assay [1]; 104% (inactive) in assay [3]; 98.6% (inactive) in assay [4]; 101% (inactive) in assay [5]; 103% in assay [6] (setting [9]); 101% in assay [6] (setting [10]). Moreover, the Her2 level in assay [2] was 106% (inactive). For the same compound, the differential viability (reversal) in assay [6] (H69AR cells + 2 uM doxorubicin) is -2.31% (inactive). For the same compound, the values for the inhibition in assay [7] and in assay [8] were -1.05% (inactive) and 15.2% (inactive), respectively.

On to `O=C(NCc1ccc(Cl)cc1)c1ccc(COCC(F)(F)F)o1`, for which the viability was 100% in assay [1]; 100% (inactive) in assay [3]; 88.5% (inactive) in assay [4]; 101% (inactive) in assay [5]; 79.7% in assay [6] (setting [9]); 101% in assay [6] (setting [10]). Besides, in assay [2], the Her2 level is 91% (inactive). Besides, the differential viability (reversal) in assay [6] (H69AR cells + 2 uM doxorubicin) is 20.9% (inactive). The inhibition in assay [7] is -1.45% (inactive); in assay [8], -5.27% (inactive).
